# High-throughput results: PubChem BioAssay, National Center for Advancing Translational Sciences (NCATS)
# Shown is part of a subset that was picked to be rich in hits.
# Pf Dd2 inh = blocks in vitro growth of P. falciparum Dd2; P. falciparum Dd2 growth, SYBR Green, 72 h; Potency, µM (series often up to 28.9 µM), without a hit: top-dose activity, negative = inhibition, usual class: inhibitors; 120,000 compounds, 4.3% hits; active = well fitted inhibition curve with a large enough effect;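 also: plate controls were DMSO vehicle for no effect and reference drug for full effect; nearly all actives have a fitted effect of over 65% in size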
#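 Infected erythrocytes (Dd2, 0.3% parasitemia, 2.5% hematocrit final) are added to compound in RPMI-1640/Albumax II medium, grown 72 h at 37C in low oxygen, then lysed with saponin/Triton-X containing SYBR Green and read by fluorescence.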
# * hit, by the source's call; i = inactive; [ ] = another dose, or the depositor's remark. Potency is read from the fitted curve at half-maximal effect.
SMILES,Pf Dd2 inh
O=C(C1CC1)N1CC2(CCCN2Cc2cccnc2)Cc2ccccc21 (configuration not stated),10µM*
CCCC(=O)Nc1ccc2nc(SCc3ccc(C)cc3)sc2c1,8.9µM*
Cc1ccccc1CC(=O)Nc1ccc2ncnc(N3CCCCC3)c2c1,i
CCOC(=O)c1cc(-c2ccccc2)n(CCCC(=O)Nc2cccc(C)c2)c1C,i
COc1cccc(CN[C@@H]2CCC[C@@H](C(=O)NC3CC3)CC(=O)N(C)C2)c1,-3%[44.1 µM]
O=C(c1cccc(Cl)c1)N1CCC(c2nc3c(nnn3Cc3ccc(F)cc3F)c(=O)[nH]2)CC1,2µM*
Cc1ccsc1CN(Cc1ccc(CN(C)S(C)(=O)=O)o1)CC(C)C,8.9µM*
Cc1c(C2c3nc[nH]c3CCN2Cc2ccc(CO)o2)oc2ccccc12 (configuration not stated),-15%
COCCN1CCCCCC(O)c2cc(C(=O)NCC3CC3)ccc21 (configuration not stated),i
COc1cc2c(cc1OC)C(COc1ccc3c(C)cc(=O)oc3c1)N(C(=O)c1ccc(C)c(C)c1)CC2 (configuration not stated),5µM*
Cc1nc(-c2ccncc2)ncc1C(C)NC(=O)C1=NN(C)C(=O)CC1 (configuration not stated),6%
Cc1ccc(N2CCC(NC(=O)Cc3ccccc3C)C2=O)cc1 (configuration not stated),i
O=C1NCc2ccccc2CC12CCCN2Cc1ccc(Cl)cc1 (configuration not stated),-13%
COc1cc(=O)n2c(c1C(=O)N1CCN(c3ccc(C)cc3)CC1)CCCC2,i
O=C1NCCC[C@@H]1NC(=O)[C@H]1CN(C(=O)NC2CCCCC2)CCN1C(=O)c1cncnc1,12%
CN1C(=O)CCC2(CNC(=O)c3nn(C)c4ccccc34)CCCC=C12 (configuration not stated),i
COC[C@H]1CCCN1[C@@H]1[C@H](O)[C@H](CO)O[C@@H]1CN(Cc1ccc(F)cc1)Cc1ccc(F)cc1,4.5µM*
CC(=O)N1CCC(C(=O)N2CCCn3cc(-c4ccccc4)nc32)CC1,3%
Cc1ccc(CNC(=O)C2CCN(C(=O)c3nnn4cc(C)[nH]c(=O)c34)CC2)cc1,i
Cc1ccc(C)c(NC(=O)c2cc3n(n2)CC(c2ccc(Cl)cc2)OC3)c1 (configuration not stated),i
COc1ccc(Nc2cnc3ccc(-c4ccc(F)cc4)nn23)cc1OC,2.8µM*
COc1ccc(C)cc1NC(=O)N1CCC(Oc2ncccc2C(=O)N(C)C)C1 (configuration not stated),i
COc1ccc(OC)c(-c2cnc3[nH]cc(CC(=O)NCc4cccnc4)c3c2)c1,i
CSCC(=O)N[C@H]1CCN2C(=O)c3ccc(Cl)cc3NC(=O)[C@@H]2C1,21%[44.1 µM]
COCc1cc(=O)n(CC(=O)Nc2ccc(F)cc2)c(N2CCOCC2)n1,25%
SMILES,Pf Dd2 inh
Cn1nc(-c2ccc3ccccc3c2)cc1[C@H]1CN2CC[C@H]1C[C@@H]2CNC(=O)NCc1ccccc1,7.9µM*
CCNC(=O)c1cccnc1OC1CCN(C(=O)c2ccnn2C)C1 (configuration not stated),14%
CC(=O)c1ccc(N2CCN(S(=O)(=O)c3cc(-c4noc(C)n4)ccc3C)CC2)cc1,13%
O=C(C1CCC1)N1CC[C@H]2COC(=O)N2c2ccccc2C1,6%[44.1 µM]
Cc1noc(C)c1S(=O)(=O)N1CCCN(S(=O)(=O)c2ccccc2)CCC(=O)NCC1,-14%
CN1CCN(C(=O)Cc2c[nH]c3ncc(-c4ccc5c(c4)OCO5)cc23)CC1,-21%[44.1 µM]
CN1CC(=O)N(C2CCNCC2)Cc2c(NCC3CCCCC3)ncnc21,-3%
CC1(c2ccccc2)N(Cc2ccccc2F)C(=O)OC12CCN(C(=O)Cc1ccc(O)cc1)CC2 (configuration not stated),-6%
O=C1OCCCN1C1CCN([S+](=O)([O-])c2ccccc2)CC1,20%
Cc1ccc(CN2CCSc3ccc(C(=O)N4CCN(c5cccc(C)c5C)CC4)cc32)cc1,6.3µM*
O=C(c1ccco1)N1CC(Oc2ccccc2-c2nc(-c3ccccc3)no2)C1,4µM*
COCCNC(=O)c1ccc2nnc(-c3cncc(Cl)c3)n2c1,146%
CCn1ccc(C(=O)N2C[C@@H]3CCCN4CCC[C@@H]([C@H]34)[C@H]2CCCC(=O)NCC2CC2)n1,-8%
COc1ccc(Cc2c(C)nn(-c3nc(C)c(C(=O)Nc4ccc(C)cc4C)s3)c2C)cc1,-13%
CN(CC1CCOC1)S(=O)(=O)c1ccc(F)cc1F (configuration not stated),3%[5.79 µM]
COc1cc(NC(=O)c2cc3n(n2)CC(c2ccc(Cl)cc2)OC3)c(OC)cc1Cl (configuration not stated),i
Cc1ccc(-c2noc([C@@H]3CCCN3C(=O)c3ccc(C(C)(C)C)cc3)n2)cc1,54%
Cc1cnn(CCC(=O)N[C@@H]2CN(Cc3cccnc3)C[C@H]2CN(C)C)c1,i
CN(C)CCC(=O)N1Cc2ccccc2CC2(CCCCN2CC2CCOCC2)C1 (configuration not stated),-30%
CCNC(=O)c1cccnc1OC1CCN(C(=O)c2ccccc2Cl)C1 (configuration not stated),-3%
Cn1nccc1CN1CCC2(CNc3ccccc3[S+](=O)([O-])N2)C1 (configuration not stated),i
Cc1nc(C2CCCCN2C(=O)c2ccco2)n[nH]1 (configuration not stated),-3%
COc1cccc(NC(=O)c2cccn(Cc3ccccc3C)c2=O)c1,i
CC(=O)NC1(C)CCN(Cc2ccccc2-c2cccc(C(C)=O)c2)C1 (configuration not stated),i
Cc1ccccc1Cn1cc(-c2ccncc2)cc1C(=O)N1CCN(c2ccccc2)CC1,3.5µM*
SMILES,Pf Dd2 inh
COc1ccc(C(=O)Nc2ccc([C@H]3OCC(=O)N(Cc4ccncc4)[C@@H]3CO)cc2)cc1OC,3%
O=C(N[C@@H]1CCOC[C@H]1Oc1cccc(F)c1)c1cnc2c(c1)CCC2,-9%
O=C(c1ccccc1F)N1CCC2(CC1)N=C(c1ccccc1)NO2,i
CCC(=O)N1CCc2cc(Br)cc(S(=O)(=O)NCCc3cccc(C)c3)c21,-17%
COc1ccccc1CC(=O)NC1CCN(c2cc(C(F)(F)F)ncn2)CC1,34%
CC1=C[C@@H](CN2CCN(c3ncccn3)CC2)[C@H](C(C)C)C[C@H]1Cc1nnc(COc2ccc(F)cc2)o1,0.89µM*
Cc1ccc(-c2cc(N3CCCN(C(=O)Cc4cccs4)CC3)n[nH]2)cc1C,i
COCCNC(=O)[C@@H]1C[C@H](Oc2cccnc2)CN1C(=O)c1ocnc1C,22%
COc1ccc(CNC(=O)C(C)Sc2nc(-c3ccccc3)cc(C(F)(F)F)n2)cc1 (configuration not stated),-18%
CC(C)CNC(=O)c1ccc2c(c1)NC(C)(COc1ccc3[nH]ccc3c1)CO2 (configuration not stated),-14%[44.1 µM]
Cc1cc(=O)n(CC(=O)Nc2c(C)cccc2C)c(-c2ccc(F)cc2)n1,i
CCOc1ccccc1NC(=O)Nc1cc2c(cc1N1CCCCC1)n(CC)c(=O)n2CC,11µM*
COc1ccc(CCC(=O)NCC(=O)N2CCCCCNC(=O)CC2c2ccccc2)cc1 (configuration not stated),i
Cc1ccc(C2Cn3nnc(C(=O)N4CCC(C(=O)NCc5ccccc5Cl)CC4)c3CO2)cc1 (configuration not stated),i
